# Measured values taken from PubChem BioAssay (NCI).
# This is part of a sample that, as a whole, favours compounds with a hit. Of some 79,000 tested, about 15% had one in any assay. Values without a mark were called inactive. Cut-off read from the data, not from the text of the source: active = growth inhibition above about 70%; inactive = the rest.
# Assay: NCI Yeast Anticancer Drug Screen. Data for the cln2 rad14 strain (AID 165);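 note: 0% = growth equal to vehicle treated cultures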
# Conditions: S. cerevisiae cln2 rad14 strain, at 50.0 µM, hits give high values
# Summary of the method: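 The screen exposed genetically defined yeast (cln2 rad14) to test compounds and scored growth inhibition relative to vehicle-treated controls.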
row,Compound,growth inhibition
1,COC1OC(CO)C(O)C2OCCOCCOC3C(OC)OC(CO)C(O)C3OCCOCCOC12 (stereo not given),-7.7%
2,CCCN(CCC)CCCCCCCCN,12.8%
3,[O-][n+]1c(CN2CCCCC2)nc2cccc3c2c1-c1ccccc1-3,-8.55%
4,COC(=O)C1OC(O[C@H]2CC[C@]3(C)[C@H]4CC=C5[C@@H]6CC(C)(C)CC[C@]6(C(=O)OC6OCC(O)C(O)C6OC6OC(C)C(OC7OCC(O)C(O)C7O)C(OC7OCC(O)(CO)C7O)C6O)[C@H](O)C[C@@]5(C)[C@]4(C)CC[C@H]3C2(C)C)C(O)C(O)C1O (stereo not given in full),34.6%
5,CC(C)(C)C(O)CC(O)(C(F)(F)F)C(F)(F)F (stereo not given),19.6%
6,OC(c1ccncc1)(c1ccc(Cl)cc1)c1cccs1 (stereo not given),-5.2%
7,O=C(C[n+]1ccncc1)c1ccc2c(c1)CCCC2,-5.95%
8,COC(=O)C1(C2CCc3cc(OC)ccc3C2=O)NC(=S)NC(=O)C1C#N (stereo not given),-4.05%
9,N#C/C(=C\c1cc(Br)cc(Br)c1O)c1ccc([N+](=O)[O-])cc1,17.1%
10,N#CC(CCc1ccccc1)(c1ccccc1)c1ccccc1,-45.5%
11,CCOC(=O)c1nc2ccc(C(F)(F)F)cc2nc1NCc1ccc(F)cc1,10.2%
12,CN(C)CCNC1=CC(=O)c2nc3ccccc3c3ccnc1c23,27.9%
13,C[C@H](CCc1nc(C#N)c(N)o1)[C@H]1CC[C@H]2[C@@H]3[C@@H](O)CC4C[C@@H](O)CC[C@]4(C)[C@H]3C[C@@H](O)[C@]12C (stereo not given in full),9.55%
14,FC(F)(F)c1ccc(C2ON=C(c3ccccc3)N2C23CC4CC(CC(C4)C2)C3)cc1 (stereo not given),-0.4%
15,Fc1ccc(NC(=S)NCCN2CCCC2)cc1,3.75%
16,C/C=C/C(=O)N(CC)CC,1.65%
17,CC1CC[N-]C(N)N1.CC1CC[N-]C(N)N1.[Cl][Pd][Cl] (stereo not given),-34.4%
18,NNC(=O)NN1C(=O)c2cc(S(=O)(=O)O)cc3c(N)c(S(=O)(=O)O)cc(c23)C1=O,6.35%
19,O=c1[nH]cc(CNC2CCCCC2)c(=O)[nH]1,-0.2%
20,CCOC(Nc1ccccc1[N+](=O)[O-])C(=O)c1ccccc1 (stereo not given),28.7%

row,Compound,growth inhibition
1,O=S(=O)(O)SCCCNCCCCCCCCNCCCSS(=O)(=O)O,-13.3%
2,COc1ccc2c(c1)C=C(C(C)(C)C)NS2(=O)=O,-12.7%
3,CCN(CC)c1ccc(/C=N\NC(=S)N/N=C/c2ccc(N(CC)CC)cc2)cc1,33%
4,CCCCCCCCCCCCCCCC(=O)N(CCCCCCCCCCC(=O)O)CC(O)C(O)C(OC1OC(CO)C(O)C(O)C1O)C(O)CO (stereo not given),-22.3%
5,CCOC(=O)c1cnc(SC)nc1Nc1ccc(Cl)cc1,-8.65%
6,CCCCCCCCSC1=NS(=O)(=O)c2ccccc21,31.1%
7,Cc1nc(C)c(C(=O)NNC(=O)Cc2ccccc2)cc1C(=O)NNC(=O)Cc1ccccc1,15.5%
8,O=C(C(c1ccccc1)C(C(=O)N(Cc1ccccc1)Cc1ccccc1)c1ccccc1)N(Cc1ccccc1)Cc1ccccc1 (stereo not given),-14.3%
9,CCCC(CCC)(C(=O)OCC)C(=O)OCC,-15.4%
10,CCCCOC(=O)c1ccc(OC(=O)Nc2ccccc2)cc1,7.7%
11,O=C(NC12CC3CC(CC(C3)C1)C2)C(=O)c1c[nH]c2ccc(Br)cc12,-21.4%
12,O=C1C(=Cc2ccc(Cl)c(Cl)c2)C([O-])=C([P+](c2ccccc2)(c2ccccc2)c2ccccc2)C([O-])=C1[P+](c1ccccc1)(c1ccccc1)c1ccccc1,5.15%
13,N#C/C(=N/Nc1nc[nH]c1C(N)=O)C(=O)Nc1ccccc1,-0.1%
14,CCOC(=O)C(C(=O)OCC)C(=O)c1cc(OC)c(OC)c(OC)c1,7.35%
15,Cc1cc(C(N)=O)c(C(N)=O)c(Cl)n1,-0.2%
16,O=C(/C(N=Nc1ccccc1)=C(\O)c1ccccc1)c1ccccc1,11.8%
17,CN(C)CCSSCCN(C)C,-14.1%
18,CCCCOC(=O)C1CC2OC2CC1C(=O)OCCOCCOC(=O)C1CC2OC2CC1C(=O)OCCCC (stereo not given),-39.9%
19,c1cc2[nH]snc2c2cncc12,-19.1%
20,COCCN(CCOC)C1C2=C(CCCC2)OS(=O)(=O)C1c1ccccc1 (stereo not given),12.9%

# Assay: NCI Yeast Anticancer Drug Screen. Data for the bub3 strain (AID 167)
# Conditions: S. cerevisiae bub3 mutant strain, at 50.0 µM, hits give high values
# Summary of the method: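 Readout: yeast growth inhibition, expressed relative to vehicle-only wells. The test organism is a mutant strain from a panel with lesions in DNA repair or checkpoint genes.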
row,Compound,growth inhibition
1,COC1OC(CO)C(O)C2OCCOCCOC3C(OC)OC(CO)C(O)C3OCCOCCOC12 (stereo not given),-0.5%
2,CCCN(CCC)CCCCCCCCN,-7.9%
3,[O-][n+]1c(CN2CCCCC2)nc2cccc3c2c1-c1ccccc1-3,20.6%
4,COC(=O)C1OC(O[C@H]2CC[C@]3(C)[C@H]4CC=C5[C@@H]6CC(C)(C)CC[C@]6(C(=O)OC6OCC(O)C(O)C6OC6OC(C)C(OC7OCC(O)C(O)C7O)C(OC7OCC(O)(CO)C7O)C6O)[C@H](O)C[C@@]5(C)[C@]4(C)CC[C@H]3C2(C)C)C(O)C(O)C1O (stereo not given in full),13.6%
5,CC(C)(C)C(O)CC(O)(C(F)(F)F)C(F)(F)F (stereo not given),-5.9%
6,OC(c1ccncc1)(c1ccc(Cl)cc1)c1cccs1 (stereo not given),21.4%
7,O=C(C[n+]1ccncc1)c1ccc2c(c1)CCCC2,46.1%
8,COC(=O)C1(C2CCc3cc(OC)ccc3C2=O)NC(=S)NC(=O)C1C#N (stereo not given),-21.1%
9,N#C/C(=C\c1cc(Br)cc(Br)c1O)c1ccc([N+](=O)[O-])cc1,22.3%
10,N#CC(CCc1ccccc1)(c1ccccc1)c1ccccc1,9.5%
11,CCOC(=O)c1nc2ccc(C(F)(F)F)cc2nc1NCc1ccc(F)cc1,12.9%
12,CN(C)CCNC1=CC(=O)c2nc3ccccc3c3ccnc1c23,33.6%
13,C[C@H](CCc1nc(C#N)c(N)o1)[C@H]1CC[C@H]2[C@@H]3[C@@H](O)CC4C[C@@H](O)CC[C@]4(C)[C@H]3C[C@@H](O)[C@]12C (stereo not given in full),-9.1%
14,FC(F)(F)c1ccc(C2ON=C(c3ccccc3)N2C23CC4CC(CC(C4)C2)C3)cc1 (stereo not given),-7.5%
15,Fc1ccc(NC(=S)NCCN2CCCC2)cc1,12.8%
16,C/C=C/C(=O)N(CC)CC,-24.9%
17,CC1CC[N-]C(N)N1.CC1CC[N-]C(N)N1.[Cl][Pd][Cl] (stereo not given),-0.15%
18,NNC(=O)NN1C(=O)c2cc(S(=O)(=O)O)cc3c(N)c(S(=O)(=O)O)cc(c23)C1=O,-5.45%
19,O=c1[nH]cc(CNC2CCCCC2)c(=O)[nH]1,4.6%
20,CCOC(Nc1ccccc1[N+](=O)[O-])C(=O)c1ccccc1 (stereo not given),24.4%

row,Compound,growth inhibition
1,O=S(=O)(O)SCCCNCCCCCCCCNCCCSS(=O)(=O)O,8.45%
2,COc1ccc2c(c1)C=C(C(C)(C)C)NS2(=O)=O,59%
3,CCN(CC)c1ccc(/C=N\NC(=S)N/N=C/c2ccc(N(CC)CC)cc2)cc1,-0.95%
4,CCCCCCCCCCCCCCCC(=O)N(CCCCCCCCCCC(=O)O)CC(O)C(O)C(OC1OC(CO)C(O)C(O)C1O)C(O)CO (stereo not given),50.6%
5,CCOC(=O)c1cnc(SC)nc1Nc1ccc(Cl)cc1,0.55%
6,CCCCCCCCSC1=NS(=O)(=O)c2ccccc21,49.2%
7,Cc1nc(C)c(C(=O)NNC(=O)Cc2ccccc2)cc1C(=O)NNC(=O)Cc1ccccc1,-5.55%
8,O=C(C(c1ccccc1)C(C(=O)N(Cc1ccccc1)Cc1ccccc1)c1ccccc1)N(Cc1ccccc1)Cc1ccccc1 (stereo not given),-1.35%
9,CCCC(CCC)(C(=O)OCC)C(=O)OCC,-4.25%
10,CCCCOC(=O)c1ccc(OC(=O)Nc2ccccc2)cc1,17.6%
11,O=C(NC12CC3CC(CC(C3)C1)C2)C(=O)c1c[nH]c2ccc(Br)cc12,-2.95%
12,O=C1C(=Cc2ccc(Cl)c(Cl)c2)C([O-])=C([P+](c2ccccc2)(c2ccccc2)c2ccccc2)C([O-])=C1[P+](c1ccccc1)(c1ccccc1)c1ccccc1,-21.9%
13,N#C/C(=N/Nc1nc[nH]c1C(N)=O)C(=O)Nc1ccccc1,-0.6%
14,CCOC(=O)C(C(=O)OCC)C(=O)c1cc(OC)c(OC)c(OC)c1,2.55%
15,Cc1cc(C(N)=O)c(C(N)=O)c(Cl)n1,9.05%
16,O=C(/C(N=Nc1ccccc1)=C(\O)c1ccccc1)c1ccccc1,7.05%
17,CN(C)CCSSCCN(C)C,-2.55%
18,CCCCOC(=O)C1CC2OC2CC1C(=O)OCCOCCOC(=O)C1CC2OC2CC1C(=O)OCCCC (stereo not given),14.6%
19,c1cc2[nH]snc2c2cncc12,-24.1%
20,COCCN(CCOC)C1C2=C(CCCC2)OS(=O)(=O)C1c1ccccc1 (stereo not given),3.2%
